Experimental data from the OligoGym collection.

target: ANKRD53; assay: pooled miR-30 sensor sort-seq; sequence = guide strand; conditions: shRNA
Also: reference of the scale not given here.

Q: With TTCATTTTCGTCATCTCACGGG as the sequence, how does the sensor-assay potency score (higher = more potent) read?
A: 0.469

Q: How did the sensor-assay potency score (higher = more potent) turn out when TTTCTGATAGCAGCTTCTCTGA was run?
A: -1.05

Q: How did the sensor-assay potency score (higher = more potent) turn out when TTGCTAACATTCCACATTGTGG was run?
A: -1.32

Q: Which sensor-assay potency score (higher = more potent) does the source give for AAACTTGTACTCCTCTACCAGG here?
A: -1.13

target: ANTXR1; assay: as above; conditions: shRNA

Q: Which sensor-assay potency score (higher = more potent) does the source give for TCATTGATCTTGAAGCTGCAGA here?
A: -0.552

Q: With TTGATAATCACAGTGCAGCAGA as the sequence, how does the sensor-assay potency score (higher = more potent) read?
A: -0.3

Q: With TGTCTCTACACTGTGAGCCTGG as the sequence, how does the sensor-assay potency score (higher = more potent) read?
A: -0.327

Q: TTTTCCATCAGTAAACACCTGC was tested. Which sensor-assay potency score (higher = more potent) did it give?
A: 0.177

Q: For TTGAGTTTCTTACCACACCAGG, which sensor-assay potency score (higher = more potent) is on record?
A: -1.02

Q: TTGGAGAGTACCACTTCCGGGG was tested. Which sensor-assay potency score (higher = more potent) did it give?
A: -0.563

Q: For TTCTCATTGAGTGTGACCGAGT, which sensor-assay potency score (higher = more potent) is on record?
A: -0.633

Q: With TAAAGTGAGTGAATGAAGCTGG as the sequence, how does the sensor-assay potency score (higher = more potent) read?
A: 0.662

Q: How did the sensor-assay potency score (higher = more potent) turn out when TTATTGATTAAACAGATCCAGA was run?
A: -1.04

Q: How did the sensor-assay potency score (higher = more potent) turn out when TTGTATACACACACATGCCTTA was run?
A: -0.352

Q: With TTATATTCTGCCTTGTTCCAGA as the sequence, how does the sensor-assay potency score (higher = more potent) read?
A: -0.0343

target: ANXA11; assay: as above; conditions: shRNA

Q: How did the sensor-assay potency score (higher = more potent) turn out when TCGTGGTACAGCGACTTGCCGT was run?
A: -1.23

Q: TTAGAAACAGACATTCTTTTGG was tested. Which sensor-assay potency score (higher = more potent) did it give?
A: 0.574

Q: How did the sensor-assay potency score (higher = more potent) turn out when TCTTGAGACATTTCACCACGGC was run?
A: -0.11

Q: With TTGAACTTGGACTCGTCTGTTC as the sequence, how does the sensor-assay potency score (higher = more potent) read?
A: -0.177

Q: How did the sensor-assay potency score (higher = more potent) turn out when TCCGCTTATACTCTGATCTGAT was run?
A: -0.656

Q: TAAATGTCAAAGAGGACTGGGG was tested. Which sensor-assay potency score (higher = more potent) did it give?
A: -0.276

Q: Which sensor-assay potency score (higher = more potent) does the source give for TCTAGGACGGTGAATCTCGGGG here?
A: -0.586

Q: How did the sensor-assay potency score (higher = more potent) turn out when ATCTTCAGCAGAATCTTCCGGT was run?
A: 0.075

Q: With TTGAACTGCCCCGCATAGGTGG as the sequence, how does the sensor-assay potency score (higher = more potent) read?
A: -0.724

Q: Which sensor-assay potency score (higher = more potent) does the source give for TTCTGCTTTGTAGGCTCTGTTT here?
A: -1.4

Q: How did the sensor-assay potency score (higher = more potent) turn out when TATCTCATAAATGTCAAAGAGG was run?
A: -1.14

Q: How did the sensor-assay potency score (higher = more potent) turn out when ATGCTCTTCTCAATGTCCCGGC was run?
A: -0.72

Q: TATTCTTGAGACATTTCACCAC was tested. Which sensor-assay potency score (higher = more potent) did it give?
A: 0.412

Q: With TTGAAAACTGCTACCAGGTGGG as the sequence, how does the sensor-assay potency score (higher = more potent) read?
A: -0.0336

Q: For TCTGATGTCCAGGAGGTCGGTC, which sensor-assay potency score (higher = more potent) is on record?
A: -0.593

Q: TATTTTAGCAGCAAGAGGCTGT was tested. Which sensor-assay potency score (higher = more potent) did it give?
A: 0.315

Q: TTCATCAGTGCCAACCCCCTTG was tested. Which sensor-assay potency score (higher = more potent) did it give?
A: 0.00983

Q: TATACTCTGATCTGATGTCCAG was tested. Which sensor-assay potency score (higher = more potent) did it give?
A: -0.656

Q: Which sensor-assay potency score (higher = more potent) does the source give for TTTAATTCTCGGATGTGCTCAT here?
A: 0.906

Q: For TAGGATCTGCTGCCGCTGCTTG, which sensor-assay potency score (higher = more potent) is on record?
A: -0.946

Q: For TTTGATCAAATCCTTGCCGTAA, which sensor-assay potency score (higher = more potent) is on record?
A: -0.559

Q: How did the sensor-assay potency score (higher = more potent) turn out when ATACTCTGATCTGATGTCCAGG was run?
A: -0.494

target: ANXA5; assay: as above; conditions: shRNA

Q: Which sensor-assay potency score (higher = more potent) does the source give for TACACTTTAGTACTACAGCAGT here?
A: -0.815

Q: How did the sensor-assay potency score (higher = more potent) turn out when TTAATTTTTCAAATTTTCCAGT was run?
A: 0.274

Q: How did the sensor-assay potency score (higher = more potent) turn out when TTCTGATTTCAGGTCATCCAGA was run?
A: -0.946
